Experimental data from PubChem BioAssay (Tox21).
Records with an inconclusive call do not appear. Active and inactive are the calls of the source. Unless noted, calls come from the whole dose curve; as a rule, active = well fitted curve in the direction sought with a large enough effect in the repeat runs; inconclusive = weak or mixed curves; inactive = no such curve, though single readings can be large; an effect the other way counts as inactive or inconclusive.

Tests used:
[1] = qHTS assay to identify small molecule agonists of the sonic hedgehog signaling (Shh) pathway (AID 1259368; calls by dose curve;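 note: NIH/3T3-derived 3T3Gli1-Luc cells carrying a stable Gli1-driven firefly luciferase reporter; series mostly up to about 92 µM; nearly all actives have a fitted effect of over 15% in size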)
Method in brief: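 Stable NIH/3T3 Gli1-Luc reporter clone; 24 hr cpd exposure after a 4 hr settling period; luminescence endpoint.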

[2] = qHTS assay to identify small molecule antagonists of the sonic hedgehog signaling (Shh) pathway (AID 1259369; calls by dose curve; note: nearly all actives have a fitted effect of over 45% in size)
Method in brief: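 Gli1 transcriptional reporter (firefly Luc) in NIH/3T3 background, conditioned-medium activated. 24hr exposure, luminescence endpoint.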

[3] = target: Estrogen receptor beta (Homo sapiens) (UniProt Q92731); experiment: qHTS assay to identify small molecule antagonists of the estrogen receptor beta (ER-beta) signaling pathway (AID 1259378; active = well fitted inhibition curve with a large enough effect in the signal ratio in the repeat runs, not every such curve was filed as active; the % refers to the signal ratio)
Method in brief: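 ER-beta-UAS-bla HEK293T (GripTite) cells in 2% charcoal-stripped FBS medium were preincubated 6 hr at 37C, dosed with compound, then stimulated with 1 nM E2 (final) for 16 hr; beta-lactamase reporter read by B/G FRET fluorescence after 2 hr substrate loading.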

[4] = qHTS assay to identify small molecule agonists of the androgen receptor (AR) signaling pathway in the presence of an antagonist - cell viability counter screen (AID 1259379);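 note: MDA-kb2 human breast cancer cells carrying an MMTV luciferase reporter; series mostly up to about 92 µM; nearly all actives have a fitted effect of over 25% in size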
Method in brief: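 Counter screen for cell viability run in parallel with the AR agonist-mode luciferase assay. MDA-kb2 cells were co-treated with nilutamide (3.0uM final) and compounds, then incubated 16 hr at 37C, and CellTiter-Fluor fluorescence was measured.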

[5] = qHTS assay to identify small molecule agonists of the estrogen receptor beta (ER-beta) signaling pathway - cell viability counter screen (AID 1259380); note: nearly all actives have a fitted effect of over 30% in size
Method in brief: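 In this qHTS counter screen, HEK293T cells carrying an ER-beta/UAS beta-lactamase reporter, grown in 2% charcoal-stripped FBS, received compound for 16 hr; ATP-based CellTiter-Glo luminescence was then read after 30 min at room temperature.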

[6] = qHTS assay to identify small molecule antagonists of the estrogen receptor beta (ER-beta) signaling pathway - cell viability counter screen (AID 1259382); note: series mostly up to about 92 µM; nearly all actives have a fitted effect of over 55% in size
Method in brief: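 HEK293T ER-beta-UAS-bla, 2% charcoal-stripped FBS; compounds + 1nM E2 16 hr 37C; CellTiter-Glo luminescence, 30 min RT.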

[7] = target: Estrogen receptor (Homo sapiens) (UniProt P03372); experiment: qHTS assay to identify small molecule agonists of the estrogen receptor alpha (ER-alpha) signaling pathway in the presence of an antagonist (AID 1259383; calls by dose curve; note: top concentration of the series differs between compounds; nearly all actives have a fitted effect of over 15% in size)
Method in brief: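 ER-alpha agonism measured under antagonist challenge: 10.0nM ICI-182,780 (final) plus compound, 15 concentrations, 22hr, VM7Luc4E2 ERE-luciferase cells. Read by luminescence.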

[8] = qHTS assay to identify small molecule agonists or antagonists of the thyroid stimulating hormone receptor (TSHR) signaling pathway - wild type cell line counter screen (AID 1259384; calls by dose curve)
Method in brief: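 Wild-type HEK293 cells were plated 18 h at 37 C/5% CO2, pin-dosed with compound plus Ro20-1724 medium, held 30 min at room temperature, then given cAMP-d2 and anti-cAMP-cryptate; fluorescence was read after 1 h. Fifteen concentrations, triplicate.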

[9] = target: Thyrotropin receptor (Homo sapiens) (UniProt P16473); experiment: qHTS assay to identify small molecule antagonists of the thyroid stimulating hormone receptor (TSHR) signaling pathway (AID 1259385; calls by dose curve; note: nearly all actives have a fitted effect of over 20% in size)
Method in brief: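 TSHR-HEK293 cells were plated and held 18 h at 37C/5% CO2, then given compound plus Ro20-1724 and stimulated with TSH at 1.5 ng/mL final. After 30 min at room temperature, cAMP was detected with cAMP-d2/anti-cAMP-cryptate (1 h) by fluorescence.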

[10] = target: Progesterone receptor (Homo sapiens) (UniProt P06401); experiment: qHTS assay to identify small molecule agonists of the progesterone receptor (PR) signaling pathway (AID 1346784; calls by dose curve; note: nearly all actives have a fitted effect of over 30% in size)
Method in brief: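 PR-UAS-bla HEK 293T cells carrying a UAS-driven beta-lactamase reporter were seeded in medium with 2% charcoal-stripped FBS, preincubated 6 hr at 37C, then exposed to compounds in DMSO for 16 hr; agonism was read by LiveBLAzer B/G FRET fluorescence.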

[11] = target: Progesterone receptor (Homo sapiens) (UniProt P06401); experiment: qHTS assay to identify small molecule antagonists of the progesterone receptor (PR) signaling pathway (AID 1346795; active = well fitted inhibition curve with a large enough effect in the signal ratio in the repeat runs, not every such curve was filed as active; the % refers to the signal ratio)
Method in brief: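 PR-UAS-bla HEK293T cells carrying a UAS-driven beta-lactamase reporter were plated in medium with 2% charcoal-stripped FBS and rested 6 hr at 37C. Compounds were added with 1 nM R5020 (final) for 16 hr, then FRET substrate loaded 2 hr at room temperature.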

[12] = qHTS assay to identify small molecule antagonists of the progesterone receptor (PR) signaling pathway - cell viability counter screen (AID 1346798); note: series mostly up to about 92 µM; nearly all actives have a fitted effect of over 50% in size
Method in brief: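 PR-UAS-bla HEK293T cells in medium with 2% charcoal-stripped FBS were treated with compounds plus R5020 for 16 hr at 37C. Cell viability was then read by CellTiter-Glo luminescence after 30 min at room temperature in the same wells.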

[13] = qHTS assay to identify small molecule agonists of the progesterone receptor (PR) signaling pathway - cell viability counter screen (AID 1346799; calls by dose curve; note: nearly all actives have a fitted effect of over 45% in size)
Method in brief: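 PR-UAS-bla HEK293T cells, 3,000 per well in medium with 2% charcoal-stripped FBS, were preincubated 6 hr at 37C, then exposed to compounds for 16 hr; viability was read as CellTiter-Glo luminescence after 30 min at room temperature.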

[14] = qHTS assay to identify small molecule antagonists of the TGF-beta/Smad signaling pathway - cell viability counter screen (AID 1346824); note: nearly all actives have a fitted effect of over 50% in size
Method in brief: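 SBE-bla HEK 293T cells were plated overnight at 37 C, then given compounds in DMSO plus TGF-beta1 (added as 0.25 ng/mL solution) for 5 hr. After the bla read, CellTiter-Glo was added to the same wells and luminescence read after 30 min at room temperature.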

[15] = qHTS assay to identify small molecule agonists of the TGF-beta/Smad signaling pathway - cell viability counter screen (AID 1346829); note: top concentration of the series differs between compounds; nearly all actives have a fitted effect of over 45% in size
Method in brief: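 HEK 293T SBE-bla line, 5 hr compound exposure at 37 C, multiplexed CellTiter-Glo viability read by luminescence.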

[16] = qHTS assay to identify small molecule agonists of the TGF-beta/Smad signaling pathway (AID 1346859; active = well fitted activation curve with a large enough effect in the signal ratio in the repeat runs, not every such curve was filed as active; the % refers to the signal ratio; note: series mostly up to about 77 µM)
Method in brief: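 HEK 293T cells stably carrying a beta-lactamase reporter driven by the Smad binding element were seeded overnight, exposed to DMSO-dissolved compounds for 5 hr at 37 C, 5% CO2, then loaded with FRET substrate for 2 hr at room temperature.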

[17] = target: Thyrotropin-releasing hormone receptor (Homo sapiens) (UniProt P34981); experiment: qHTS assay to identify small molecule antagonists of the thyrotropin-releasing hormone receptor (TRHR) signaling pathway (AID 1346877; active = well fitted inhibition curve with a large enough effect in the repeat runs, not every such curve was filed as active; note: series mostly up to about 51 µM)
Method in brief: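 Human TRHR in HEK293 cells; inhibition of the intracellular calcium rise triggered by 1 nM TRH was followed by fluorescence over 3 min. Compounds were run at 15 concentrations, three replicates each.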

[18] = target: Androgen receptor (Homo sapiens) (UniProt P10275); experiment: qHTS assay to identify small molecule agonists of the androgen receptor (AR) signaling pathway in the presence of an antagonist (AID 1259381; calls by dose curve; note: nearly all actives have a fitted effect of over 15% in size)
Method in brief: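 AR antagonist background: nilutamide 3.0uM final. Cell line: MDA-kb2, MMTV-driven luciferase, responsive to both AR and GR. Exposure 16hr, 37C, no CO2; ONE-Glo luminescence.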

[19] = qHTS assay to identify small molecule agonists of the estrogen receptor alpha (ER-alpha) signaling pathway in the presence of an antagonist - cell viability counter screen (AID 1259386);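 note: series mostly up to about 92 µM; cells exposed to compounds for 22 h at 37 °C before the viability read; nearly all actives have a fitted effect of over 30% in size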
Method in brief: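 Steps: 5-day stripped-FBS culture; seed and incubate 24hr; add ICI-182,780 (10.0nM final); pin 15-point compound titration; incubate 22hr at 37C; add CellTiter-Fluor at 21hr; read fluorescence.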

Measured: Potency

Chain of Thyrotropin receptor (Homo sapiens) (P16473 whole entry, looked up): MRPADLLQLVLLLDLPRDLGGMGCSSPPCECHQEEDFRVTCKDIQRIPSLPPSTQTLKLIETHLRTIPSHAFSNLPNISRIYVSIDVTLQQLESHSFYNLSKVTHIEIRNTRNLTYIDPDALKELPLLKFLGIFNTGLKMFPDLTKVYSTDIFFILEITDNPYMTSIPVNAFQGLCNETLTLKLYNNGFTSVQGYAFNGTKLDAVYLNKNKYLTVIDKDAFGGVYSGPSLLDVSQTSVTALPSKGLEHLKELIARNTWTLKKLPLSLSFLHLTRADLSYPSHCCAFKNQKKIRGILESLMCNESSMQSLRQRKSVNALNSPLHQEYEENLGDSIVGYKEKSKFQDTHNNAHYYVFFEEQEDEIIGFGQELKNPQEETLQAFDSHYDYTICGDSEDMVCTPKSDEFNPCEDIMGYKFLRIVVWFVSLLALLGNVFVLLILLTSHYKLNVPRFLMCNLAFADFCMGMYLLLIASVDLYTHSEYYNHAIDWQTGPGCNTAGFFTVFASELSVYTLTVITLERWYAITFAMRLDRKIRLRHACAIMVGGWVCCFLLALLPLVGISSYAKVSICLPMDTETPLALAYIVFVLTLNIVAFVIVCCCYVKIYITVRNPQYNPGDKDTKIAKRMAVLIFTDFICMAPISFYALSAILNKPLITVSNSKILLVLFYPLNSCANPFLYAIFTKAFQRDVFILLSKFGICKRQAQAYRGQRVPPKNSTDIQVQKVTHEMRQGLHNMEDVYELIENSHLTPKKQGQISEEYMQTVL
Chain of Estrogen receptor (Homo sapiens) (P03372 whole entry, looked up): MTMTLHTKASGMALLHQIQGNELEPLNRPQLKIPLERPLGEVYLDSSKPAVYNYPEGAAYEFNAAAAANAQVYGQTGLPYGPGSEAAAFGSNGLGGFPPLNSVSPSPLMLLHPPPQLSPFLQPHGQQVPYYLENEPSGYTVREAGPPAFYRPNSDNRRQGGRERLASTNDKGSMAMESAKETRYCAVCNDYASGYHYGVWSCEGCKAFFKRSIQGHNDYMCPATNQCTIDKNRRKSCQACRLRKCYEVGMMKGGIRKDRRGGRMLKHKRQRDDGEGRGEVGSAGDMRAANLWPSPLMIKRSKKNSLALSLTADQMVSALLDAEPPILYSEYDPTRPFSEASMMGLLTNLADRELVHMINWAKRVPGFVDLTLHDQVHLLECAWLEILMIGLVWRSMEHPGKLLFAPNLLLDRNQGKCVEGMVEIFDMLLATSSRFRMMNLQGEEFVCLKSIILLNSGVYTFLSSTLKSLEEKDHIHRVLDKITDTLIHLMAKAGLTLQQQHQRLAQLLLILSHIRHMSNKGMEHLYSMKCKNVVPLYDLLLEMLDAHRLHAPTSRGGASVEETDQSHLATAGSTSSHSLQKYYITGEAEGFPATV
Chain of Estrogen receptor beta (Homo sapiens) (Q92731 whole entry, looked up): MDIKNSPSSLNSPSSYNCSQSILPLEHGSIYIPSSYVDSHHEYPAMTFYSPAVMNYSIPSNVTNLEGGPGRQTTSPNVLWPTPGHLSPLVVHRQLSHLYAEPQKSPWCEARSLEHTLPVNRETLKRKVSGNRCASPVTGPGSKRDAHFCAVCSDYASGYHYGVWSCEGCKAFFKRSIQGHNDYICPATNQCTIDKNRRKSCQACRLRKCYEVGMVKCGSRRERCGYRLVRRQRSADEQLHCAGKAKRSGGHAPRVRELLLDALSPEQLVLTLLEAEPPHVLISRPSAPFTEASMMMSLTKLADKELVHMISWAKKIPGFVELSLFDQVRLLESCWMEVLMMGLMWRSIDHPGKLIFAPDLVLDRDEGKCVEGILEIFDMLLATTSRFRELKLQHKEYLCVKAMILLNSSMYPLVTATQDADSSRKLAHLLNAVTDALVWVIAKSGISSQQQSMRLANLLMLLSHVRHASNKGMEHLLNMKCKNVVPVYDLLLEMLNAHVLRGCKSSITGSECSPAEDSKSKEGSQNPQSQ
Chain of Progesterone receptor (Homo sapiens) (P06401 whole entry, looked up): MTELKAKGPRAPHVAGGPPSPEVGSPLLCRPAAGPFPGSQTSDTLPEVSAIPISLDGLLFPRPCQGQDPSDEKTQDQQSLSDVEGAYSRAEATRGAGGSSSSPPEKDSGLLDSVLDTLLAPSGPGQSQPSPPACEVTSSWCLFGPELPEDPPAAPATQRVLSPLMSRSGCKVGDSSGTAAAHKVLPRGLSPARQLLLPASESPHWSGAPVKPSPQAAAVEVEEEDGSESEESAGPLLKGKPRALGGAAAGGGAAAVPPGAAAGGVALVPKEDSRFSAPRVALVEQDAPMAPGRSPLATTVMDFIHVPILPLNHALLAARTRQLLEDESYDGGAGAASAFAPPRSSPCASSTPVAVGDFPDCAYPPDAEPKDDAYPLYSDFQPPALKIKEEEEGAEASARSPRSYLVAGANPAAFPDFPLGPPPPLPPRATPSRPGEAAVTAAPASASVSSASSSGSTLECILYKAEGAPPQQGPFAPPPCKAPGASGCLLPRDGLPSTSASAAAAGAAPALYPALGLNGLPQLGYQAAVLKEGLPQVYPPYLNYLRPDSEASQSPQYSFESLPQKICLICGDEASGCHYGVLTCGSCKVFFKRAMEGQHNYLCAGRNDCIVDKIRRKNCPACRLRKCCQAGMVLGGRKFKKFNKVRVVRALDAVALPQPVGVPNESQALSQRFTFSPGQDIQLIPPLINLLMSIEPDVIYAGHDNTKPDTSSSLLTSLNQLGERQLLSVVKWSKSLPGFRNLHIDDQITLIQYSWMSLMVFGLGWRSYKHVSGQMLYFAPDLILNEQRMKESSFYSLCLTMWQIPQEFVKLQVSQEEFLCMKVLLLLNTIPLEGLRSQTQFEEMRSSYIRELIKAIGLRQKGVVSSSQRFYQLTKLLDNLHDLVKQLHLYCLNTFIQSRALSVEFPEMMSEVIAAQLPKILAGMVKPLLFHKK
Chain of Thyrotropin-releasing hormone receptor (Homo sapiens) (P34981 whole entry, looked up): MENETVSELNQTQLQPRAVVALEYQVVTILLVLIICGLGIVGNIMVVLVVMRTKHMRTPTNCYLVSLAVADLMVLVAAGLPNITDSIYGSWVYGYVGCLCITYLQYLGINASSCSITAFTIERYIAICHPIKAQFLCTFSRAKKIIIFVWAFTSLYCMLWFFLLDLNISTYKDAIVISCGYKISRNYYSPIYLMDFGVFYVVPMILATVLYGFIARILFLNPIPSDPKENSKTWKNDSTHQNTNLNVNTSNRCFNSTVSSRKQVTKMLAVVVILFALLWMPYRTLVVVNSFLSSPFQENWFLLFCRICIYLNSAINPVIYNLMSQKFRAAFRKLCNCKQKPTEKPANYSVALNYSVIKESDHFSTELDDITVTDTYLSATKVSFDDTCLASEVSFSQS
Chain of Androgen receptor (Homo sapiens) (P10275 whole entry, looked up): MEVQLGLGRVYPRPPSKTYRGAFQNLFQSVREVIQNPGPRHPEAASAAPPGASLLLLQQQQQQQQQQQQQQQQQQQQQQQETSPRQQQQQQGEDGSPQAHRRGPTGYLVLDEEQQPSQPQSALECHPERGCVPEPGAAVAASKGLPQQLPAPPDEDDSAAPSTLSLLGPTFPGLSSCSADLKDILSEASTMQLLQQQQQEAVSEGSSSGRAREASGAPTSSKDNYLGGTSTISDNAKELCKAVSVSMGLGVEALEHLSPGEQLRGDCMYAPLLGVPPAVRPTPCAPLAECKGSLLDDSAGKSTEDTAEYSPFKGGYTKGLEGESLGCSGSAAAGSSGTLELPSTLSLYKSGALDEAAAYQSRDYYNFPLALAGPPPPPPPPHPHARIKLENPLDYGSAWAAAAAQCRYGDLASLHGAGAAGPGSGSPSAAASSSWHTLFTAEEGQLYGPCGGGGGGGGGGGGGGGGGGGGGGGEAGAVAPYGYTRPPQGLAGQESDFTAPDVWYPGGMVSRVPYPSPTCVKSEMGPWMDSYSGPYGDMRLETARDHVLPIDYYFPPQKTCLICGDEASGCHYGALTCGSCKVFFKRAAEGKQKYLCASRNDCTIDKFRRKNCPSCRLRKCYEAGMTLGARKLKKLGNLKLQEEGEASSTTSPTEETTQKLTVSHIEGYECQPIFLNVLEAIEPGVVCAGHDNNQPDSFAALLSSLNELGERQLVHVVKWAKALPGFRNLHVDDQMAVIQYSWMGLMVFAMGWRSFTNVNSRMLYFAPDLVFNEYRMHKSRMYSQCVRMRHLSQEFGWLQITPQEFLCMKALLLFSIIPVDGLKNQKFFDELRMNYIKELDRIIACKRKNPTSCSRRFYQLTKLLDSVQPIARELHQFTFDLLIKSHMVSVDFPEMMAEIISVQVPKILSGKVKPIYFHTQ

Cc1ccc(C=O)cc1C
inactive: [1] | [2] | [3] | [4] | [5] | [6] | [7] | [8] | [9] | [10] | [11] | [12] | [13] | [14] | [15] | [16] | [17]

C#CC(C)N(C)C(=O)Nc1ccc(Cl)cc1 (stereo unspecified)
inactive: [1] | [2] | [3] | [4] | [18] | [19] | [10] | [13] | [14] | [16] | [17]

CCCCCCCCCCCCCC
inactive: [1] | [2] | [3] | [5] | [6] | [8] | [9] | [19] | [10] | [11] | [12] | [13] | [14] | [15] | [17]

CCC(CC)CO
inactive: [1] | [2] | [4] | [5] | [18] | [6] | [7] | [8] | [19] | [10] | [11] | [12] | [13] | [14] | [15] | [16] | [17]

CCCC(=O)C(C)=O
inactive: [1] | [2] | [3] | [4] | [5] | [6] | [7] | [8] | [9] | [19] | [12] | [13] | [14] | [15] | [16]

C=C(C)C(=O)OCCOP(=O)(O)OCCOC(=O)C(=C)C
inactive: [1] | [2] | [3] | [4] | [5] | [6] | [7] | [8] | [19] | [10] | [11] | [12] | [13] | [14] | [15] | [16] | [17]

CC(C)CCCCOC(=O)c1ccccc1C(=O)OCCCCC(C)C
inactive: [1] | [2] | [3] | [4] | [5] | [6] | [19] | [10] | [12] | [13] | [14] | [15] | [16] | [17]

CN(C)C(=O)CNC(=O)Cc1ccccc1
inactive: [1] | [2] | [3] | [4] | [5] | [6] | [7] | [8] | [10] | [11] | [12] | [13] | [14] | [15] | [16]
